Screens as filed in PubChem.
The sample as a whole holds a higher share of hits than the screen did.
Pin1 inhibitor: qHTS Assay to Find Inhibitors of Pin1; Potency, µM (top dose mostly 115 µM), for the others: at the top dose activity, negative = inhibition, most hits filed as inhibitors; Pin1 FP peptide displacement, HiFluor488, 10 min; hit rate 0.009% among 390,000; Peptidyl-prolyl cis-trans isomerase NIMA-interacting 1 (Homo sapiens), Q13526; active = well fitted inhibition curve with a large enough effect in the polarisation, with a control signal flat, not every such curve was filed as active; inconclusive = small, poorly fitted or top-dose-only effect, or effect the other way, or a change in a side signal; inactive = no such curve, though single readings can be large or run the other way; the % refers to the polarisation; note: potency is the fitted concentration of half-maximal effect
Tb PFK block: qHTS Assay to Find Inhibitors of T. brucei phosphofructokinase; hit rate 0.17% among 330,000; ATP-dependent 6-phosphofructokinase (Trypanosoma brucei brucei), O15648; Potency, µM (titrated, usually from 57.5 µM), without a hit: top-dose activity, negative = inhibition, usual class: inhibitors; AID 485367, 2010; T. brucei PFK, ADP-Glo luminescence;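 note: potency is the fitted concentration of half-maximal effect; 0% = uninhibited 1x PFK enzyme wells and -100% = no-enzyme wells; nearly all actives have a fitted effect of over 60% in size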
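Compounds were pin-transferred as a titration series up to 57 uM into substrate buffer (0.5 mM F6P, 0.1 mM ATP, pH 8.0), then 1.25 nM PFK was added and reactions ran 45 min before ADP-Glo detection.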
PI4K2A block: qHTS for small molecular inhibitors of PI4K2A; hit rate 0.13% among 420,000; Phosphatidylinositol 4-kinase type 2-alpha (Homo sapiens), Q9BTU6; purified PI4K2A, ADP-Glo luminescence, 1 h; hits give low values; activity change, negative = inhibition, % at 76.9 µM; in the data active = activity change below about -50%; inconclusive = mostly about -30% to -49%;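 note: -100% = wells without enzyme as full effect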
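Compounds are screened against recombinant PI4K2A using PI as substrate and ATP, the latter dispensed at 300 microM. Reactions run one hour at ambient temperature before ADP-Glo detection; full inhibition defined by wells lacking enzyme.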
Tb PGK inh: qHTS Assay to Find Inhibitors of Phosphoglycerate Kinase; Potency, µM (series often up to 57.5 µM), inactives show at the top dose activity change, negative = inhibition, most hits filed as inhibitors; PGK/GAPDH coupled, Kinase-Glo luminescence, 60 min; Phosphoglycerate kinase, glycosomal (Trypanosoma brucei brucei), P07378; AID 602233, 2012; hit rate 0.043% among 380,000; note: potency is the fitted concentration of half-maximal effect; nearly all actives have a fitted effect of over 60% in size
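Luminescent ATP detection (Kinase-Glo Plus) follows a 60-minute room-temperature incubation, with wells lacking PGK as controls. Buffer: 100 mM TEA (pH 7.6), 5 mM MgCl2, 0.01% Tween-20. Coupling enzyme GAPDH (100 nM final) supplies unstable 1,3-BPG in-well.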
PI5P4K alpha inh: qHTS for Inhibitors of phosphatidylinositol 5-phosphate 4-kinase (PI5P4K); Phosphatidylinositol 5-phosphate 4-kinase type-2 alpha (Homo sapiens), P48426; PI5P4Kalpha enzyme, ADP-Glo luminescence, 60 min; hits give low values; max response, %; hit rate 1.2% among 330,000; AID 652105, 2013; active = max response of -50% or lower; inconclusive = between -30% and -50%; inactive = -30% or higher; note: value at the top dose of about 77 µM
Target sequence (P48426 whole entry, looked up): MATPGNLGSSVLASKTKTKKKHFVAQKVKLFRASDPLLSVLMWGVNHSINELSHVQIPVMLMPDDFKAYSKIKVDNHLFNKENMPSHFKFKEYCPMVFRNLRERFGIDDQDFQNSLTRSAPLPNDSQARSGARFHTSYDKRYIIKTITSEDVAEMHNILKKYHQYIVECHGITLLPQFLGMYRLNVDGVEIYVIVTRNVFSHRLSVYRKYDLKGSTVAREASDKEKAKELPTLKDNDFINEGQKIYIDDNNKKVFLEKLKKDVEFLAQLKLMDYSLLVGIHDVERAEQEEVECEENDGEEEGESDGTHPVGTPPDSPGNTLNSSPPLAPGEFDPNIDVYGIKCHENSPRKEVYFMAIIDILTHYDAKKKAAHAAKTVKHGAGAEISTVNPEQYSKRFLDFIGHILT
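Quantitative HTS of the MLSMR library against PI5P4Kalpha with substrate. ATP added last at 5 microM final; room temperature, 60 minutes. Remaining ATP depleted, ADP converted and read as luminescence.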
* hit, by the source's call; i = inactive; ? = inconclusive; · = no result given. Unless noted, calls come from the whole dose curve; as a rule, active = well fitted curve in the direction sought with a large enough effect; inconclusive = small, poorly fitted or top-dose-only effect, or another doubt; inactive = no such curve, though single readings can be large; an effect the other way counts as inactive or inconclusive. Unless noted, % is set by controls: 0 for no effect and ±100 for the full control effect.

SMILES	Pin1 inhibitor	Tb PFK block	PI4K2A block	Tb PGK inh	PI5P4K alpha inh
Oc1c(/C=C/C=C/C=Nc2ccccc2)sc(=S)n1Cc1ccccc1	36.9%	-0.4%	-8.5	-14.6%	-79.3*
O=C(CSc1nc2ccccc2c2nc3ccccc3n12)NCc1ccco1	?	-1.6%	-53.5*	-10.1%	-19.3
Cc1cccc(Cn2ncc3c4sc(C)cc4n(C)c3c2=O)c1	1.8%	·	·	·	·
Cc1c(F)cc2c(=O)c(C(=O)O)cn3c2c1CCC3C (stereo not given)	·	·	0.7	·	·
O=C(C[n+]1cccc2ccccc21)c1ccc([N+](=O)[O-])cc1	?	0.4%	-1.8	-1.8%	-65.5*
COc1ccc(C2c3c(n(CCc4ccccc4)cnc3=N)Oc3ccc4ccccc4c32)cc1OC (stereo not given)	4.1%	·	·	·	·
Cc1nonc1C(=O)N/N=C/c1ccc(O)cc1O	-1.4%	1.2%	-79.4*	?	-13.5
CCn1c(=S)[nH]c2c(=O)n(C)c(=O)n(C)c21	-1.9%	·	-6.0	4.9%	-69.4*
Cc1c(C(=O)N2CCN(C)CC2)oc2ccc(Br)cc12	-2.5%	0.1%	-0.3	2.7%	9.9
CN1CCN(C2=C(Cl)C(=O)C(c3cnc(N4CCCCC4)s3)=C(Cl)C2=O)CC1	-19.7%	?	-16.8	-0.3%	-89.0*
CCOC(=O)N1CCC(Nc2ccc(Cl)cc2N)CC1	·	·	-1.4	·	·
Cn1c(SCC(=O)c2cc(Cl)c(Cl)s2)nnc1-c1ccco1	-14.5%	-8.4%	-5.8	i	-24.2
CC(=O)N[C@@H](CCC(N)=O)C(=O)O	·	·	-3.0	·	·
CC(C)c1ccc(S(=O)(=O)/N=C2/C=C(Sc3ncn[nH]3)C(=O)c3ccccc32)cc1	·	?	-54.7*	-11.1%	-78.6*
c1coc(-c2nn3c(-c4ccco4)nnc3s2)c1	1.2%	-26.4%	-5.4	-16.2%	-62.1*
CCCCCCCCCCCCCCCC[N+](C)(C)CCl	5.8%	·	-1.4	i	-53.5*
COc1ccc(NC(=O)N2CCC(n3nnc4cc(C)ccc43)CC2)cc1	-7.3%	0.0%	7.0	-1.7%	-3.1
COC(=O)C1=C(C)N(CCCC(=O)O)C(=O)NC1c1ccccc1Cl (stereo not given)	-8.1%	·	-0.3	i	-82.0*
c1ccc(-c2ccc(-c3nc(-c4ccccn4)no3)cc2)cc1	-3.2%	-18.4%	-93.6*	·	·
Nc1c(S(=O)(=O)O)cc(NC(=O)c2ccccc2)c2c1C(=O)c1ccccc1C2=O	·	-5.8%	-28.8	·	-77.3*
COC(=O)C1=C(C)N(CCCC(=O)O)C(=O)NC1c1ccc(C#N)cc1 (stereo not given)	-5.4%	·	-5.6	-10.6%	-63.4*
CC(=O)Nc1n[nH]c(=S)s1	0.0%	·	-12.6	i	-85.7*
CC1=NN2C(=N)/C(=C\c3ccc(SCc4ccccc4)o3)C(=O)N=C2S1	?	-15.0%	0.6	-7.6%	?
C=CCn1c(=O)c(CCC(=O)Nc2ccc(N3CCOCC3)cc2)nc2cc(C(F)(F)F)ccc21	·	-7.8%	-1.6	-2.3%	-53.2*
O=C(C1CCN(S(=O)(=O)c2ccc3[nH]c(=O)oc3c2)CC1)N1CCCC1	·	·	2.7	·	·
SMILES	Pin1 inhibitor	Tb PFK block	PI4K2A block	Tb PGK inh	PI5P4K alpha inh
CC(C)S(=O)(=O)C1=NSC2=NC(=O)/C(=C\c3ccc(-c4ccccc4)o3)C(=N)N21	?	-11.2%	-1.7	-5.2%	-101.9*
O=C(Nc1cccc(S(=O)(=O)NC2=NCCCCC2)c1)c1cc(-c2ccncc2)nc2ccccc12	0.8%	0.4%	-4.9	-4.7%	-0.2
O[C@@H](CNC[C@H](O)[C@H]1CCc2cc(F)ccc2O1)[C@@H]1CCc2cc(F)ccc2O1	·	·	0.9	·	·
COC(=O)C1=C(C)N(CCCC(=O)O)C(=O)NC1c1cccs1 (stereo not given)	3.0%	-4.4%	2.4	i	-72.6*
COc1ccccc1/C=C1\SC(=S)N(CCC(=O)Nc2ccc(C(=O)O)c(O)c2)C1=O	·	-3.2%	-5.6	-2.6%	?
O=C(Nc1ccccc1C(F)(F)F)OC1CCC12CCC(c1ccccc1)CC2 (stereo not given)	·	·	-2.0	·	·
